In the supplement of paper PMC8866396 one finds cell viability data, which are given here for 31 compounds.

± gives the standard deviation of the averaged measurements.

The experiment deals with IL-6-GFP PC-9. Put plainly: cell viability (CCK-8 OD) relative to DMSO control (fraction of control); higher = more viable cells. The settings on record: compound concentration: 10 uM; treatment time: 48 h. In short, it runs like this: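 A purchased 510-compound library was screened at a final 10 μM for 48 h against PC-9 and PC-9GR lung cancer cells overexpressing IL-6-GFP via a lentiviral construct, seeded at 3000 cells/well in 96-well plates. GFP imaging was done on a parallel plate set. For viability, CCK-8 absorbance was recorded and each well's optical density was divided by that of the vehicle control well. There were two independent replicates.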
In the case of `CCCCC(=O)OC1(C(=O)CO)C(C)CC2C3CCC4=CC(=O)C=CC4(C)C3(F)C(O)CC21C` (stereo unspecified) [Betamethasone Valerate], the cell viability is 0.804 ± 0.026.
Consider `Cc1cncc(CN2CCC(=C3c4ccc(Cl)cc4CCc4cccnc43)CC2)c1.O=C(O)/C=C/C(=O)O` [Rupatadine Fumarate], for which the cell viability came to 1.16 ± 0.17.
Regarding `COc1cc(C2Oc3cc(C4Oc5cc(O)cc(O)c5C(=O)C4O)ccc3OC2CO)ccc1O` (stereo unspecified) [Silibinin], the cell viability came to 1.15 ± 0.099.
To `CC(Oc1cc(-c2cnn(C3CCNCC3)c2)cnc1N)c1c(Cl)ccc(F)c1Cl` (stereo unspecified) belongs 0.529 ± 0.15; to `CC(C)(O)c1ccccc1CCC(SCC1(CC(=O)O)CC1)c1cccc(/C=C/c2ccc3ccc(Cl)cc3n2)c1` (stereo unspecified) [Montelukast], 0.934 ± 0.32; to `CNC(=O)c1ccc(N2C(=S)N(c3ccc(C#N)c(C(F)(F)F)c3)C(=O)C2(C)C)cc1F` [Enzalutamide (MDV3100)], 0.808 ± 0.099.
The compound `COc1ccc2c(c1)nc(S(=O)Cc1ncc(C)c(OC)c1C)[n]2[Na]` (stereo unspecified) [Esomeprazole sodium] showed a cell viability of 0.939 ± 0.16.
Compound `CC(C(=O)O)c1ccc(-c2ccccc2)c(F)c1` (stereo unspecified) [Flurbiprofen] registered a cell viability of 0.9552 ± 0.0084.
Turning to `CC(C)(C)c1nc(-c2cccc(NS(=O)(=O)c3c(F)cccc3F)c2F)c(-c2ccnc(N)n2)s1.CS(=O)(=O)O` [Dabrafenib Mesylate], the cell viability worked out at 0.921 ± 0.19.
On to `CCCC(=O)OC1(C(=O)CCl)C(C)CC2C3CCC4=CC(=O)C=CC4(C)C3(F)C(=O)CC21C` (stereo unspecified) [clobetasone butyrate], for which the cell viability worked out at 0.99 ± 0.3.
Compound `CC(C)c1nc(N(C)S(C)(=O)=O)nc(-c2ccc(F)cc2)c1/C=C/C(O)CC(O)CC(=O)O` (stereo unspecified) [Rosuvastatin] displayed a cell viability of 1.12 ± 0.1.
The compound `CS(=O)(=O)Nc1cc2occ(NC=O)c(=O)c2cc1Oc1ccccc1` [Iguratimod] showed a cell viability of 1.02 ± 0.19.
As for `N#Cc1ccc(C2CCCc3cncn32)cc1` (stereo unspecified) [Fadrozole], the cell viability came to 1.18 ± 0.074.
Consider `CCC(C)C(=O)OC1CC(O)C=C2C=CC(C)C(CCC(O)CC(O)CC(=O)O)C21` (stereo unspecified) [Pravastatin], for which the cell viability turned out to be 0.999 ± 0.22.
In the case of `Cc1nc(-c2ccc(OCC(C)C)c(C#N)c2)sc1C(=O)O` [Febuxostat], the cell viability was 1.12 ± 0.27.
The compound `Cc1ccc(Nc2nccc(N(C)c3ccc4c(C)n(C)nc4c3)n2)cc1S(N)(=O)=O.Cl` had a cell viability of 0.532 ± 0.1.
Consider `O=C(O)CCCN1CCC(OC(c2ccc(Cl)cc2)c2ccccn2)CC1` (stereo unspecified) [Bepotastine], for which the cell viability came out at 1.06 ± 0.18.
`CC(=O)N1CC(O)CC1C(=O)O` (stereo unspecified) [Oxaceprol] returned a cell viability of 1.05 ± 0.098.
For the compound `O=C1OC(OC(=O)c2cccnc2Nc2cccc(C(F)(F)F)c2)c2ccccc21` (stereo unspecified) [Talniflumate], the cell viability was 0.967 ± 0.02.
Compound `O=C([O-])c1cc(N=Nc2ccc(O)c(C(=O)[O-])c2)ccc1O.[Na+].[Na+]` [Olsalazine Sodium] came in with a cell viability of 1.25 ± 0.062.
In the case of `Cn1cnc2c(F)c(Nc3ccc(Br)cc3F)c(C(=O)NOCCO)cc21`, the cell viability worked out at 1.2 ± 0.19.
With `Cl.c1ccc(CN(CC2=NCCN2)c2ccccc2)cc1` [Antazoline HCl], the cell viability amounted to 1.31 ± 0.11.
To `CC(C(=O)O)c1cccc(C(=O)c2ccccc2)c1` (stereo unspecified) [Ketoprofen] belongs 1.02 ± 0.11; to `Cl.O=C(OCC(O)CO)c1ccccc1Nc1ccnc2cc(Cl)ccc12` (stereo unspecified) [Glafenine HCl], 1.05 ± 0.25; to `Cc1nc(Nc2ncc(C(=O)Nc3c(C)cccc3Cl)s2)cc(N2CCN(CCO)CC2)n1` [Dasatinib], 0.206 ± 0.2.
As to `CN(C)c1cc(CNCC(C)(C)C)c(O)c2c1CC1CC3C(N(C)C)C(O)=C(C(N)=O)C(=O)C3(O)C(O)=C1C2=O.Cc1ccc(S(=O)(=O)O)cc1` (stereo unspecified) [Omadacycline tosylate], the cell viability stood at 1.3 ± 0.11.
`CN1CCN(C(c2ccccc2)c2ccccc2)CC1.Cl.Cl` [Cyclizine 2HCl] came in with a cell viability of 0.972 ± 0.038.
To `COc1ccc2c(c1)c(CC(=O)OCC(=O)O)c(C)n2C(=O)c1ccc(Cl)cc1` [Acemetacin] belongs 0.954 ± 0.2; to `CCOc1ccc(Cc2cc(C3OC(CO)C(O)C(O)C3O)ccc2Cl)cc1` (stereo unspecified) [Dapagliflozin], 1.74 ± 0.67.
As for `Cl.Cl.O=C(O)COCCN1CCN(C(c2ccccc2)c2ccc(Cl)cc2)CC1` (stereo unspecified) [Cetirizine DiHCl], the cell viability worked out at 1.02 ± 0.033.
Compound `COc1ccc(C2OCC3C(c4cc(OC)c(OC)c(OC)c4)OCC23)cc1OC` (stereo unspecified) [Magnolin] had a cell viability of 1.08 ± 0.081.
